Test results taken from PubChem BioAssay.
Calls of active or inactive are those of the source.

Columns and labels:
[1] = A549 cell viability effects, profiling panel, calcein-AM fluorescence, 48 h, basal (AID 1162); details: higher = more signal
[2] = adipocyte viability effects, profiling panel, cell-based, 3T3-L1 adipocytes, calcein-AM fluorescence, 48 h, basal (AID 1163); details: 3T3-L1 adipocytes viability, higher = more signal
[3] = HepG2 cell viability effects, profiling panel, calcein-AM fluorescence, 48 h, basal (AID 1164); details: higher = more signal
[4] = MM1S cell viability effects, profiling panel, calcein-AM fluorescence, 48 h, basal (AID 1165); details: higher = more signal;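 further: viability of MM1S multiple myeloma cells under basal unstimulated conditions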
[5] = basal RPMI8226 viability, no added stimulus, profiling panel, cell-based, calcein-AM fluorescence, 48 h, PK04 Diversity Set (AID 1166); details: RPMI8226 myeloma viability, higher = more signal;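 further: cells grown under basal conditions without added stimulus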
[6] = basal HepG2 mitochondrial membrane potential changes, profiling panel, cell-based, JC-1 fluorescence, 24 h, 100 nL compound (AID 1167); details: higher = more signal
[7] = basal 3T3-L1 adipocyte mitochondrial potential changes, profiling panel, cell-based, JC-1 fluorescence, 3T3-L1 adipocytes, 24 h, 100 nL compound (AID 1168); details: JC-1 mitochondrial fluorescence, higher = more signal, called active from +8 up or from −8 down
[8] = basal RPMI8226 mitochondrial membrane potential changes, profiling panel, cell-based, JC-1 fluorescence, 24 h, 100 nL compound (AID 1169); details: RPMI8226 myeloma, JC-1 mitochondrial potential fluorescence, higher = more signal
[9] = basal MM1S mitochondrial membrane potential changes, profiling panel, cell-based, JC-1 fluorescence, 24 h, 100 nL compound (AID 1170); details: higher = more signal
[10] = A549 lung cancer cell viability effects, profiling panel, resazurin fluorescence, 24 h, PK04 Diversity Set (AID 1171); details: higher = more signal, called active from +8 up or from −8 down
Further: test concentration not given here.

SMILES	z-score [1]	z-score [2]	z-score [3]	z-score [4]	z-score [5]	z-score [6]	z-score [7]	z-score [8]	z-score [9]	z-score [10]
CC1(C)C(=O)C(c2ccccc2)=C2CN3C(=O)N(CCc4ccccc4)C(=O)C3(Cc3ccc(F)cc3)C=C21 (stereo not given)	-0.767	0.366	0.184	-1.24	-1.81	0.39	-1.91 (inactive)	-0.733	-0.59	-0.745 (inactive)
C=CCC(OC(C)=O)[C@@H]1[C@@H](N(Cc2ccc(-c3cccc(C(F)(F)F)c3)o2)C(=O)c2cccc3ccccc23)c2cc(OCCCO)ccc2N1C(=O)Cc1ccc(OC)cc1 (stereo not given in full)	0.546	0.612	0.598	-1.16	-1.76	2.32	0.0601 (inactive)	-0.748	-0.0799	0.643 (inactive)
Nc1cc(Br)ccc1C(=O)O	1.51	0.679	0.264	1.29	0.804	0.799	0.55 (inactive)	0.432	1.54	0.671 (inactive)
NCCCCCNC(=O)[C@H]1C[C@H]2C(=O)N[C@@H](Cc3ccccc3)C(=O)N2[C@H]1c1ccc(O)cc1	0.422	0.774	-0.642	0.309	0.141	-0.746	-0.595 (inactive)	-0.135	-0.378	0.107 (inactive)
C=CCNC(=O)[C@H]1[C@@H]2C(=O)O[C@@H](c3ccccc3)[C@@H](c3ccccc3)N2[C@@H](c2ccc(O)cc2)[C@]12C(=O)N(C(=O)OCCOC)c1ccc(C#CCC(C(=O)OC)C(=O)OC)cc12	1.1	-0.206	-0.615	-2.93	-4.49	-1.26	0.448 (inactive)	-1.34	-1.83	0.979 (inactive)
NC(=O)[C@H]1[C@@H]2C(=O)O[C@@H](c3ccccc3)[C@@H](c3ccccc3)N2[C@@H](c2ccc(O)cc2)[C@]12C(=O)Nc1ccccc12	-0.265	-0.712	0.872	0.519	-0.544	-0.288	-0.243 (inactive)	-0.309	-0.371	-0.189 (inactive)
C=C(COC)/C(=C/C[C@@H](OC(C)=O)c1ccc(CO)o1)c1cc(C(=O)OC)ccc1OC	-0.109	-0.461	0.322	-0.425	-0.0799	0.0492	0.208 (inactive)	-0.726	-0.927	0.072 (inactive)
